Assay results taken from PubChem BioAssay AID1347071 (National Center for Advancing Translational Sciences (NCATS), 2019).
In all, about 410,000 compounds went through this assay and about 260 (0.063%) were called active. A call without a number means that no potency is given here. Not shown: some 2% with an inconclusive outcome. The call rests on the fitted dose curve; in most records, active means well fitted activation curve with a large enough effect; inconclusive means small, poorly fitted or top-dose-only effect; inactive means no such curve, though single readings can be large or run the other way. For the sample, actives were picked, then their nearest neighbours and some compounds at random.

Experiment: qHTS for compounds that reverse cellular toxicity of Amyloid beta (A-beta) peptide in yeast: Primary Screen; further: nearly all actives have a fitted effect of over 55% in size
Details: yeast expressing A-beta42, growth rescue, OD600, 48 h; series mostly up to 46.1 µM
Text: The A-beta peptide is produced by the processing of the amyloid precursor protein (APP) by two proteases, beta and gamma secretases. […] A-beta42 is regarded as the most amyloidogenic form due to its hydrophobicity; however, precisely how A-beta42 induces neurotoxicity is unclear. To understand further this biology and its potential therapeutic implications for human neurodegenerative disease, a quantitative high-throughput screen for compounds that reverse the cellular toxicity of the A-beta peptide was developed. A yeast based screen was used because it recapitulates the salient feature of protein mis-folding disorder accurately. This cell-based phenotypic screen provides a significant, unbiased advantage by letting the compounds and models inform us which proteins or pathways are most relevant. The ideal chemical candidates would therefore have activity in both our primary yeast and secondary neuronal toxicity assays, as well as in mouse models. They will be valuable tools for dissecting diverse protein homeostasis pathologies and could potentially become the focus for future pre-clinical development. For this luminescence assay, inhibition of A-beta rescues the toxic effect in the yeast cell, resulting in increase of signals and the desired phenotype of "Activator". This screen is run against the Molecular Libraries Small Molecule Repository (MLSMR) and the NCGC Sytravon Library Collection.
NIH Chemical Genomics Center [NCGC]
NIH Molecular Libraries Probe Centers Network [MLPCN]
Assay Submitter (PI): Susan Lindquist, Whitehead Institute, Massachusetts Institute of Technology
[1] Vassar R,et al (1999). Beta-secretase cleavage of Alzheimer's amyloid precursor protein by the transmembrane aspartic protease BACE. Science. 286: 735-741.
[2] Yan R, et al (1999). Membrane-anchored aspartyl protease with Alzheimer's disease beta-secretase activity. Nature. 402: 533-536.
Two and a half microliter / well of yeast growth medium were dispensed in a 1536 assay plate. Compounds were pinned using the Kalypsys robotic system followed by addition of 2.5 uL / well yeast solution. The assay plates were incubated at 30 C. After 48 hr, the absorbance signal at 600 nm was obtained using the PerkinElmer ViewLux plate reader to assess yeast growth. The data was normalized to the positive control of an equimolar mixture of ferric chloride (FeCl3) and clioquinol and to the negative control DMSO.
Potency means the concentration at half of the fitted maximal effect.

Structure (SMILES)	Potency
Cc1cc2n(n1)C(c1cc(C(C)(C)C)c(O)cc1O)Nc1ccccc1-2 (configuration not stated)	inactive
CCOC(=O)c1ccc(NC(=O)Cn2cc(S(=O)(=O)Cc3ccccc3F)c3ccccc32)cc1	inactive
Cc1ccc2sc(N(Cc3cccnc3)C(=O)C3COc4ccccc4O3)nc2c1C (configuration not stated)	inactive
COc1ccc2cc(CNc3ccc(OC)c(OC)c3)c(=O)n(CC(=O)Nc3ccccc3F)c2c1	inactive
CCOc1ccc(C(=O)NC(=S)Nc2ccc(N3CCOCC3)c(Cl)c2)cc1[N+](=O)[O-]	inactive
COc1cc2nc(SCc3ccc(F)cc3)n3nc(CCn4c(C)nc5ccccc54)nc3c2cc1OC	inactive
C=Cc1ccc(Cn2c(C(=O)OC)cc3sc(C)cc32)cc1	inactive
CCC(=O)N1c2ccccc2CC1C(=O)N1CCN(c2ccccc2)CC1 (configuration not stated)	inactive
Cc1ccc(-c2cc(C(=O)Oc3ccccc3Cl)no2)cc1C	inactive
CCCc1nc2c3ccccc3ccn2c1Cc1ccccc1C(F)(F)F	inactive
CCOC(=O)c1cccc(NC(=O)C(Cc2ccccc2)NS(=O)(=O)c2cccc3nsnc23)c1 (configuration not stated)	inactive
COc1cccc(CNC(=O)CN2C(=O)CCc3cc(S(=O)(=O)N4CCOCC4)ccc32)c1	inactive
Cc1ccc(CNS(=O)(=O)c2ccc(-c3cc(C(F)(F)F)on3)s2)cc1	inactive
CCOc1ccc(CNC(=O)c2cccc(Nc3nc4ccccc4n4nnnc34)c2)cc1OC	inactive
CCOC(=O)c1ccccc1NC(=O)c1nn(-c2ccc(OC)c(Cl)c2)c(=O)c2c1c1ccccc1n2C	inactive
CCOc1ccc(CNCCSc2nnnn2C)cc1	inactive
Cc1ccc(C)c(N2CCN(CCCNC(=O)Nc3ccc(Cl)cc3)CC2)c1	inactive
COc1ccc(NC(=O)NC(C)c2c(-n3cccc3)sc(C)c2C)cc1OC (configuration not stated)	inactive
Cc1cc(C)cc(-n2ccnc2SCC(=O)Nc2nc3ccccc3s2)c1	inactive

Structure (SMILES)	Potency
Cc1csc2nc(COC(=O)c3ccc(NC(=O)COc4ccccc4F)cc3)cc(=O)n12	inactive
O=C(/C=C/c1ccccc1)N1CCN(Cc2cc(=O)n3nc(-c4ccccc4F)sc3n2)CC1	inactive
CC1CCCN(S(=O)(=O)c2ccc3[nH]c(=O)cc(C(=O)NCCc4ccc(Cl)cc4)c3c2)C1 (configuration not stated)	inactive
COc1ccc(C(=O)NC(=S)NC2CCCCC2)cc1	12.6 µM (active)
CC(Sc1oc(-c2ccco2)nc1S(=O)(=O)c1ccc(Br)cc1)c1ccccc1 (configuration not stated)	inactive
Cc1nn(-c2ccc(F)cc2)c(-n2cccc2)c1C(=O)N1CCN(c2ccccc2)CC1	inactive
CC1=C(C(=O)OCc2ccc(C)cc2)C(c2c(Cl)cccc2Cl)CC(=O)N1 (configuration not stated)	inactive
COc1ccc(Cn2c(C(=O)O)c(CNCc3cccc(OC)c3)c3ccc(C)cc32)cc1	inactive
Cc1ccc(C(=O)Nc2ccc3[nH]c(=O)c(=O)[nH]c3c2)cc1	inactive
CC(=O)N1CCCc2ccc(NS(=O)(=O)c3ccc(F)cc3F)cc21	inactive
Cc1c(NC(=O)C(C)(C)C)cccc1-c1nc2ccccc2s1	inactive
CCCn1c2ccccc2c2cnn(CC(=O)N3CCCC(C(=O)OCC)C3)c(=O)c21 (configuration not stated)	inactive
COc1ccc(NS(=O)(=O)c2cc3c4c(c2)CC(=O)N4CCC3)cc1Cl	inactive
CCOC(=O)C1CCN(c2csc3ccc(C)cc3c2=O)CC1	inactive
CCOC(=O)c1ccc(NC(=O)c2c(NCc3cccc(OC)c3)sc3c2CCC3)cc1	inactive
CCCN(CCC)C(=O)C1CCCN(c2ncnc3c2nc2n3CCCCC2)C1 (configuration not stated)	inactive
COc1ccc(CNC(=O)Cc2coc3ccc(C(C)C)cc23)cc1	inactive
CCOC(=O)C1CCN(C(=O)CSc2c3c(nc4ccc(Cl)cc24)CCCC3)CC1	inactive
COc1ccc(-c2cccc(NS(=O)(=O)c3cc(C)c(OC)c(C)c3C)c2)nn1	inactive

Structure (SMILES)	Potency
CCOc1ccccc1NC(=O)CSc1ncc(S(=O)(=O)c2ccc(C(C)(C)C)cc2)c(=O)[nH]1	inactive
Cc1nn(CC(=O)NCCc2ccccc2)c(=O)c2c1sc1ccccc12	inactive
COc1ccc(-n2ccn(CC(=O)Nc3ccc(C)c(C)c3)c(=O)c2=O)cc1OC	inactive
CCOC(=O)c1cnc2c(C)cc(C)cc2c1Nc1ccc(N2CCOCC2)cc1	inactive
CCC(=O)Nc1ccccc1-c1nc2ccccc2n(CC(=O)Nc2ccc(C)c(C)c2)c1=O	inactive
Cn1c(=O)cc(OCC(=O)N2CCN(c3ccccc3)CC2)c2ccccc21	inactive
N#Cc1nc(/C=C/c2ccc(F)cc2)oc1NC1CCCCC1	inactive
CCc1cccc(C)c1Nc1c(-c2ccc(N(C)C)cc2)nc2ncccn12	inactive
N#Cc1ccc(-c2nc3c(Cl)cc(C(F)(F)F)cn3c2Cc2ccccc2C(F)(F)F)cc1	inactive
COc1ccc(CNC(=O)Cn2nnc(-c3ccccc3F)n2)cc1	inactive
COc1ccc(CCNC(=O)c2cc3cccc4c3n2CC(C)S4)c(OC)c1OC (configuration not stated)	inactive
Cc1ccc(Oc2c(C(F)(F)F)oc3c(CN4CCCCC4)c(O)ccc3c2=O)cc1	inactive
COc1ccc(S(=O)(=O)c2cn(C)c3cc(N4CCCCC4)c(F)cc3c2=O)cc1	inactive
CCCCOC(=O)CSc1ncnc2sc3c(c12)CCC(C)C3 (configuration not stated)	inactive
Cc1ccc(C)c(Cn2c(=O)n(CCC(=O)NCc3ccc4c(c3)OCO4)c(=O)c3sccc32)c1	inactive
Cc1ccc(S(=O)(=O)c2nc(-c3cccs3)oc2N2CCCCC2)cc1	inactive
Cc1cccc(-n2ccnc2SCC(=O)Nc2cccc3ccccc23)c1C	inactive
CCCNc1ncnc2c1c(-c1ccccc1)cn2-c1ccc(OCC)cc1	inactive
CCOC(=O)c1nnn(CC(=O)NC(=O)Nc2ccccc2F)c1C(=O)OCC	inactive
